This is part of a sample that, as a whole, favours compounds with a hit. Of some 83,000 tested, about 20% had one in any assay.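 Treatment: one concentration, 48 hours, 96-well format. Scoring: percent growth, with anything below 10 considered active.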 Unmarked numbers belong to inactive results. Calls of active or inactive are those of the source.
Assays:
Test in all cases: NCI-60 one-dose screen, 48 h (100 = growth as untreated, 0 = no growth, -100 = all killed)
Conditions in all cases: 10 µM unless noted
NCI-H23 lung = system: NCI-H23 lung
NCI-H226 lung = system: NCI-H226 lung
NCI-H322M lung = system: NCI-H322M lung
HOP-62 NSCLC = system: HOP-62 NSCLC
NCI-H460 lung = system: NCI-H460 lung
HOP-92 NSCLC = system: HOP-92 NSCLC
NCI-H522 lung = system: NCI-H522 lung
A549/ATCC NSCLC = system: A549/ATCC NSCLC
786-0 renal = system: 786-0 renal
COLO 205 colon = system: COLO 205 colon

| SMILES | growth (NCI-H23 lung) | growth (NCI-H226 lung) | growth (NCI-H322M lung) | growth (HOP-62 NSCLC) | growth (NCI-H460 lung) | growth (HOP-92 NSCLC) | growth (NCI-H522 lung) | growth (A549/ATCC NSCLC) | growth (786-0 renal) | growth (COLO 205 colon) |
| --- | --- | --- | --- | --- | --- | --- | --- | --- | --- | --- |
| COc1cc(-c2nc3c(ncc4ccc(=O)n(-c5ccccc5)c43)s2)cc(OC)c1OC | 80.5% | 63.3% | 73.6% | 88.6% | 84.3% | 19.1% | 64.8% | 86.3% | 46.7% | 79.2% |
| C/C(=N\O)c1ccc(NC(=O)CSc2nnc(-c3cc(-c4ccc(S(C)(=O)=O)cc4)nc4ccccc34)n2-c2ccccc2)cc1 | 99.2% | 90.3% | 91.7% | 98.7% | 90.4% | 80.7% | 82.2% | 81.3% | 93.9% | 102% |
| COc1ccc(N2CCC(=S)NC2=S)cc1 | 99.2% | 86.4% | 105% | 108% | 107% | 104% | 87.4% | 99.8% | 103% | 108% |
| [2H]C([2H])([2H])Oc1ccc(F)cc1/C=C/C(=O)/C=C(O)/C=C/c1cc(F)ccc1OC([2H])([2H])[2H] | 88.9% | 105% | 107% | 91.9% | 88.6% | 99.3% | 74.4% | 93.7% | 99.7% | 116% |
| CCN1CCN(CC(=O)Nc2nc3ccc(NCc4ccc(F)cc4)cc3s2)CC1 | 90% | 90.9% | 94.3% | 91.8% | 98.8% | 61.3% | 104% | 99.8% | 93% | 78% |
| CCCCNc1nnc2n(Cc3ccccc3)c(=O)c3c4c(sc3n12)CCCC4 | 45.5% | 50.8% | 69.2% | 44.5% | 22.7% | 53.2% | 33.2% | 37.8% | 47.6% | 61.1% |
| Cc1ccc(S(=O)(=O)Oc2ccc3sc4cccc(NCCN(C)C)c4c(=O)c3c2)cc1 | -93.5% (active) | -71.9% (active) | -88.1% (active) | -89.6% (active) | -92.7% (active) | -77.4% (active) | -81.7% (active) | -74.1% (active) | -85.7% (active) | -83.8% (active) |
| CN1CCN(Cc2ccc(NC(=O)c3cncc(C#Cc4cnc(N)c5ccc(F)cc45)c3)cc2C(F)(F)F)CC1 | 30.1% | 28.2% | 23.5% | 7.94% (active) | -15.9% (active) | -6.92% (active) | -81.1% (active) | 24.4% | -76.8% (active) | -25.7% (active) |
| Nc1ccc(-c2csc(-n3[nH]c(=O)ccc3=O)n2)cc1 | 98% | 92.2% | 103% | 107% | 102% | 103% | 93.4% | 101% | 87.1% | 109% |
| COc1cc(OC)cc(-c2ccc(-c3ccc(C(=N)N)o3)o2)c1 | 76.6% | 84.8% | 71.2% | 81.4% | 6.91% (active) | 69.2% | 57.6% | 47.1% | 69% | -61.5% (active) |
| O=C1/C(=C2\SC(=S)N(C3CC3)C2=O)SC(=S)N1C1CC1 | 96.7% | 95.5% | 95.6% | 99.3% | 103% | 98.9% | 91.9% | 98.1% | 98.6% | 117% |
| O=C(NC(Cc1nnc2n(Cc3ccccc3)c(=O)c3c4c(sc3n12)CCCC4)c1ccccc1)c1ccccc1 (stereo not given) | 90.9% | 113% | 93.3% | 71.1% | 94.4% | 74.6% | 94.8% | 90.4% | 81% | 107% |
| COc1ccccc1N(C(C)=O)C1=C(Cl)C(=O)c2ccccc2C1=O | -12.1% (active) | 23.7% | 38% | 38.6% | 4.81% (active) | -14.9% (active) | -78% (active) | 8.36% (active) | 37.2% | -11.7% (active) |
| Clc1c(Cl)[n+](Cc2ccc3ccccc3c2)cn1Cc1ccc2ccccc2c1 | 32.8% | 44.4% | 51% | -27.6% (active) | 26.1% | -12.1% (active) | -52.5% (active) | 52.5% | -8.06% (active) | -73.9% (active) |
| O=c1nc(-c2ccccc2)c2cc(-c3ccc(C(F)(F)F)nc3)ccc2[nH]1 | 89.5% | 100% | 92.9% | 106% | 106% | 105% | 85.3% | 111% | 100% | 105% |
| CCCCNC(=O)c1cc([N+](=O)[O-])cc(C2CCCCC2)c1O | 8.28% (active) | 29.5% | 55.3% | 57.7% | 30% | -13.6% (active) | 25.4% | 32% | 40.7% | 56.4% |
| CCOC(=O)C(=Cc1ccc(-c2ccccc2)cc1)C(=O)OCC | 38.6% | 46.5% | 78.4% | 73.7% | 78% | 63.2% | 26% | 49.6% | 43.1% | 55.6% |
| C=C1CC[C@@H]2[C@](C)(COC(C)=O)[C@H](OC(C)=O)CC[C@@]2(C)[C@@H]1CC(Nc1ccc(S(=O)(=O)NC(C)=O)cc1)C1=CCOC1=O (stereo not given in full) | 7.36% (active) | -52.3% (active) | 35.3% | 82% | 5.29% (active) | 21% | -63.2% (active) | 27.9% | -66% (active) | -32.7% (active) |
| COc1ccc(C[n+]2c3ccccc3n3c4ccc(N)cc4ccc32)c(OC)c1OC | 48.9% | 61.4% | 102% | 52.9% | 73.6% | -0.227% (active) | 11% | 63% | 75.9% | 15.5% |
| C=C(C)[C@@H]1CC[C@]2(C(=O)N3CCN(C)CC3)CC[C@]3(C)[C@H](CC[C@@H]4[C@@]5(C)CC[C@H](OC(=O)c6ccccc6C(=O)O)C(C)(C)[C@@H]5CC[C@]43C)[C@@H]12 | 99.9% | 99.4% | 101% | 98% | 103% | 102% | 84.2% | 104% | 101% | 111% |
| O=C1c2ccccc2C(=O)C1c1ccc(Br)cc1 | 81.6% | 103% | 122% | 115% | 102% | 75.1% | 96.9% | 108% | 93.9% | 113% |
| C#CC#CC#CC#CC#CC#CC#CC#CCC1OC[C@H](COC(=O)O[C@@H](C(=O)O[C@H]2C[C@@]3(O)[C@@H](OC(=O)c4ccccc4)[C@@H]4[C@]5(OC(C)=O)CO[C@@H]5C[C@H](O)[C@@]4(C)C(=O)[C@H](OC(C)=O)C(=C2C)C3(C)C)[C@@H](NC(=O)c2ccccc2)c2ccccc2)O1 (stereo not given in full) | 32.9% | 50.7% | 31.6% | 38.5% | 10.3% | 67.6% | 42.4% | 32.3% | 48.8% | 23% |
